Shiga inhibitor: Shiga toxin inhibition. Vero cells, Shiga toxin protein synthesis inhibition reporter. inhibition, % at 38.7 µM. hit rate 9.2% among 290,000. AID 2315; in the data active = inhibition mostly above about 28%, no sharp cut-off; inactive = mostly below about 43%
Marburg entry inh: blocks Marburg virus binding to or entry into cells; Marburg virus pseudotyped entry inhibition, cell reporter; Potency, µM (titrated, usually from 37.8 µM), actives largely listed as inhibitors; hit rate 1.8% among 300,000; calls by dose curve; tested in HEK293 cells
LASV entry inh: inhibitors of Lassa virus binding or cell entry. Lassa virus pseudotype entry inhibition, cell reporter. Potency, µM (top dose mostly 37.9 µM), hits mostly inhibitors. hit rate 1.2% among 300,000. AID 540256; calls by dose curve; tested in HEK293 cells; also: nearly all actives have a fitted effect of over 50% in size
Cycloheximide cs: counter-screen for Shiga toxin inhibitors: cycloheximide protein synthesis inhibition | hit rate 12% among 300,000 | max response, % | cell reporter, cycloheximide protein synthesis inhibition counterscreen | AID 2314; in the data active = max response mostly above about 13%, no sharp cut-off; inactive = mostly below about 14%; also: read at 38.3 µM for the half of the compounds with a filed dose
Pf growth 48h: inhibits P. falciparum growth in the first generation, 48 h; P. falciparum luciferase growth in erythrocytes, 48 h; Potency, µM (titrated, usually from 28.7 µM), hits mostly inhibitors; hit rate 5.9% among 310,000; AID 504832
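Parasite viability was followed by luminescence of a genomically integrated firefly luciferase. Cultures held 0.1% parasitemia at 2% hematocrit (final), incubated under 5% CO2 at 37 C.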
Pf growth 96h: P. falciparum growth inhibition at 96 hour, primary screen for plastid delayed-death inhibitors; P. falciparum luciferase reporter growth, 96 h; Potency, µM (doses to about 28.7 µM), actives largely listed as inhibitors; hit rate 6.9% among 320,000
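P. falciparum expressing integrated firefly luciferase grown in erythrocytes (2% hematocrit, 0.05% parasitemia final) with compounds for 96 hours at 37 C, 5% CO2. Growth inhibition read as loss of luminescence after adding luciferase detection reagent.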
Of the large screens only hits and unclear results are named; the others gave an inactive call. Shown are actives, neighbours in structure and some others; about 19% of the full set was active somewhere. Unless noted, calls follow the shape of the dose curve; as a rule, active = well fitted inhibition curve with a large enough effect; inconclusive = small, poorly fitted or top-dose-only effect, or another doubt; inactive = no such curve, though single readings can be large or run the other way.

C/C(=N\NC(=S)NC1CCCCC1)c1cccc(Br)c1	Pf growth 48h 1µM, Pf growth 96h 0.47µM
CN(C)c1ccc(-c2nc3cc(N)ccc3o2)cc1	Cycloheximide cs 14 (no result: Marburg entry inh, LASV entry inh)
COc1cccc(C2Nc3c(F)cc(Br)cc3C3C=CCC32)c1OC (stereo not drawn)	Pf growth 48h 9.28µM, Pf growth 96h 11.7µM
CCCOc1ccc(CN(CCC#N)C(=S)NC(=O)c2ccccc2)cc1	Marburg entry inh inconclusive, Cycloheximide cs 23.5, Pf growth 48h inconclusive
COC(=O)c1ccc(OC(=O)CCc2cc(OC)c(OC)c(OC)c2)cc1	none
CCCCOC(=O)c1ccc(NC(=O)c2ocnc2C)cc1	none
COC(=O)c1ccc(NC(=O)c2ccccc2NS(C)(=O)=O)cc1	Shiga inhibitor 48, Cycloheximide cs 24 (no result: Pf growth 96h)
Cc1c(CCOC(=O)C23CC4CC(CC(C)(C4)C2)C3)sc[n+]1Cc1ccccc1	Marburg entry inh inconclusive, LASV entry inh inconclusive, Pf growth 48h 3.3µM, Pf growth 96h 12µM
COc1ccccc1-c1ccc(SCC(=O)NCCc2ccccc2)nn1	Marburg entry inh inconclusive, LASV entry inh inconclusive, Pf growth 96h inconclusive
CC(C)Oc1ccc(/C=N/NC(N)=S)cc1	Shiga inhibitor 67, Marburg entry inh inconclusive, LASV entry inh inconclusive, Cycloheximide cs 61
CN(CC(=O)Nc1ccccc1Cl)C(=O)c1ccc(COc2ccccc2)cc1	none (no result: Shiga inhibitor, Cycloheximide cs)
CSc1nncn1/N=C/c1ccc([N+](=O)[O-])cc1	none
O=C(c1ccccn1)N1CCN(C(=O)c2ccccn2)CC1	none
Cc1c(CCOC(=O)C23CC4(C)CC(C)(CC(C)(C4)C2)C3)sc[n+]1CC(=O)c1ccccc1	Marburg entry inh inconclusive, Pf growth 48h inconclusive
COc1cccc(-c2nc(C(=O)NCC3CCCO3)cc3c2[nH]c2ccccc23)c1 (stereo not drawn)	Pf growth 48h inconclusive, Pf growth 96h 8.3µM (no result: Marburg entry inh, LASV entry inh)
COCCn1c(CNc2ccc(F)cc2)nnc1SCC(=O)Nc1ccc(OC)cc1OC	none (no result: Pf growth 96h)
CCn1c(SC)nnc1-c1sc2cc(Cl)ccc2c1Cl	Shiga inhibitor 71, Cycloheximide cs 14, Pf growth 48h inconclusive (no result: Pf growth 96h)
CC(NC(=O)COC(=O)CCN1C(=O)C2CC=CCC2C1=O)c1ccc(Br)cc1 (stereo not drawn)	none (no result: Shiga inhibitor, Marburg entry inh, LASV entry inh, Cycloheximide cs)
CC1CCN(C(=O)c2[nH]cnc2C(=O)NCC(=O)OCc2ccccc2)CC1	none (no result: Marburg entry inh, LASV entry inh)
CC(C)N(Cc1ccccc1)S(=O)(=O)c1cccs1	none (no result: Marburg entry inh, LASV entry inh)
CCCCc1ccc(NC(=O)c2cnccn2)cc1	Shiga inhibitor 61, Marburg entry inh 7.9µM, LASV entry inh 11µM, Cycloheximide cs 37
O=C(Nc1nc(-c2ccccn2)cs1)c1ncc(Cl)c(Cl)c1Cl	LASV entry inh inconclusive, Pf growth 48h inconclusive, Pf growth 96h 13µM
CCOP(=S)(OCC)Oc1cc(C)nc(N(CC)CC)n1	none (no result: Marburg entry inh, LASV entry inh, Pf growth 48h, Pf growth 96h)
C=CCNC(=O)C(=O)N/N=C/c1cccc(Br)c1	none
CCN(CC)S(=O)(=O)c1ccc(Cl)c(NC(=O)COC(=O)/C=C/c2ccc(O)c(OC)c2)c1	none
CCOc1cc(N2CCOCC2)c(OCC)cc1NC(=O)COC(=O)c1cc(C)oc1C	none
CN(CC(=O)Nc1ccc(F)c(F)c1F)C(=O)c1ccc(=O)[nH]c1	Shiga inhibitor 50, Cycloheximide cs 38
CC1(C)CC(=O)C(C(C2=C(O)CC(C)(C)CC2=O)c2ccc(Br)s2)C(=O)C1 (stereo not drawn)	Marburg entry inh inconclusive, LASV entry inh 13µM, Pf growth 48h inconclusive, Pf growth 96h inconclusive
CCc1ccc(NC(=O)CSc2nc(=O)n(CCCN3CCOCC3)c3c2CCC3)cc1	Pf growth 48h inconclusive, Pf growth 96h inconclusive (no result: Shiga inhibitor, Cycloheximide cs)
O=C(Cn1nc(Cc2cccnc2)c2ccccc2c1=O)N1CCC2(CC1)OCCO2	none
CCOc1ccc(NC(=O)C2CCCN2C(=O)Oc2ccccc2)cc1 (stereo not drawn)	none
CCc1cc(=O)oc2cc3occ(-c4ccc(OC)c(F)c4)c3cc12	Marburg entry inh inconclusive, LASV entry inh 5µM, Pf growth 48h inconclusive
Cc1ccc(N2CC(C(=O)Nc3nnc(SCCC4OCCO4)s3)CC2=O)cc1 (stereo not drawn)	Pf growth 48h inconclusive, Pf growth 96h inconclusive
CCOc1ccc(CCNC(=O)[C@@H](O)c2ccccc2)cc1	none (no result: Shiga inhibitor, LASV entry inh, Cycloheximide cs, Pf growth 48h, Pf growth 96h)
CCCCNC(=O)N(O)C1N(CCCC)C(=O)N(CC(=O)OC)C1(C)C (stereo not drawn)	Pf growth 96h 5.22µM
CCN1C(=O)S/C(=C/c2cn(C)c3ccccc23)C1=O	Shiga inhibitor 44, LASV entry inh inconclusive, Cycloheximide cs 27, Pf growth 96h inconclusive
COc1ccc(NC(=O)Cc2coc3cc(C)ccc23)cn1	Shiga inhibitor 69, Pf growth 96h inconclusive
CSCC[C@H](NC(=O)OC(C)(C)C)c1nnc(SCc2ccccc2)o1	Marburg entry inh inconclusive, LASV entry inh inconclusive, Pf growth 48h 6.6µM
Cc1scc(C(=O)N/N=C/c2ccc(Cl)s2)c1C	Shiga inhibitor 50.1, LASV entry inh inconclusive, Cycloheximide cs 46.8
COc1ccc(C(=O)Nc2c(N)nc(SCC(=O)Nc3ccc(NC(C)=O)cc3)[nH]c2=O)cc1	Pf growth 48h 10µM, Pf growth 96h 2.6µM
c1ccc(-c2cc3c(N4CCCC4)ncnc3s2)cc1	none
CSc1ncccc1C(=O)OCc1ccccc1F	Shiga inhibitor 66.5, Cycloheximide cs 21.8, Pf growth 48h inconclusive
O=C(OCC(=O)N1CCCC1)c1ccc(NS(=O)(=O)c2cccs2)cc1O	none
CC1=C(C(=O)NC2CCCc3c2cnn3-c2ccc(F)cc2F)OCCO1 (stereo not drawn)	none (no result: Marburg entry inh, LASV entry inh)
O=C1c2ccccc2C(=O)N1CCC(=O)N1CCc2ccccc21	none (no result: Shiga inhibitor, Cycloheximide cs, Pf growth 48h, Pf growth 96h)
Cc1nn2c(N3CCN(c4ccccn4)CC3)cc(C(C)C)nc2c1-c1ccccc1	Pf growth 48h 3.3µM, Pf growth 96h inconclusive
N#C/C(=C/c1ccco1)C(N)=S	Marburg entry inh inconclusive, Pf growth 48h inconclusive, Pf growth 96h inconclusive
CCC(=O)N1CCc2cc(S(=O)(=O)NC(CC(C)C)C(=O)NCc3ccc(C)cc3)ccc21 (stereo not drawn)	none (no result: Shiga inhibitor, Cycloheximide cs, Pf growth 48h, Pf growth 96h)
CCCn1c(SCC(=O)Nc2cccc(C(=O)OC)c2)nnc1-c1cccnc1	Pf growth 96h 10µM
COc1ccc(C2/C=C\CN([S+](=O)([O-])c3ccc4ccccc4c3)C(C)C(=O)N2Cc2ccc(F)cc2)cc1 (stereo not drawn)	Shiga inhibitor 149 (no result: Marburg entry inh, LASV entry inh, Pf growth 48h, Pf growth 96h)
CCOC(=O)c1c(CN2CCCCC2)n(C)c2cc(Br)c(O)cc12	Marburg entry inh inconclusive (no result: Pf growth 48h, Pf growth 96h)
C=CCN(c1ccccc1)S(=O)(=O)c1cccc(C(=O)NCC(c2ccc(OC)cc2)N2CCCCC2)c1 (stereo not drawn)	Marburg entry inh inconclusive, LASV entry inh inconclusive, Pf growth 48h 10µM, Pf growth 96h inconclusive (no result: Shiga inhibitor, Cycloheximide cs)
CC(C)Oc1ccccc1/C=N/Nc1ccccc1[N+](=O)[O-]	Shiga inhibitor 87, Marburg entry inh inconclusive, Cycloheximide cs 65, Pf growth 48h inconclusive, Pf growth 96h 8.3µM
O=C(CCNC(=O)c1ccccc1)N/N=C/c1ccc([N+](=O)[O-])cc1	Pf growth 96h inconclusive
CN(C)c1ccc(C(=S)NC2CCCCC2)cc1	Shiga inhibitor 69, Cycloheximide cs 25 (no result: Marburg entry inh, LASV entry inh)
O=C(NC(C(=O)N/N=C/c1ccncc1)c1n[nH]c(=O)c2ccccc12)c1ccccc1 (stereo not drawn)	none
O=C(Nc1nc2n(n1)C(c1ccccc1)C=C(c1ccc(Cl)cc1)N2)c1ccco1 (stereo not drawn)	none (no result: Shiga inhibitor, Cycloheximide cs, Pf growth 48h, Pf growth 96h)

Bioassay records (PubChem)
